# Marburg entry: inhibitors of Marburg virus binding or entry into cells; Marburg virus pseudotype entry/binding inhibition, cell-based; Potency, µM (titrated, usually from 49.2 µM), for inactives: at the highest dose activity change, negative = inhibition, usual class: inhibitors; 18,000 compounds, 6.5% hits; AID 720532
# LASV entry inh: blocks Lassa virus binding or cell entry; Potency, µM (series often up to 49.2 µM), for the others: at the highest dose activity change, negative = inhibition, most hits filed as inhibitors; Lassa virus pseudotyped entry inhibition, cell-based qHTS; 18,000 compounds, 4.1% hits; AID 720533
# * marks the source's active call; other numbers are inactive results; ? = inconclusive; . = not tested or not shown; ! = a repeat was not active; [ ] = another dose, or the depositor's remark. Most compounds without a hit are left out; they make up all but 8% or so of the library. The call rests on the fitted dose curve; tested in HEK293 cells. On the % scale 0 is the no-effect control and ±100 the full control effect; potency means the concentration at half of the fitted maximal effect.
SMILES,Marburg entry,LASV entry inh
CC1=CC(=C(c2ccc(N)cc2)c2ccc(N)cc2)C=CC1=N,?,7.9µM*
CC(C)c1c(C(=O)N(C)Cc2cccc3ncccc23)cnn1-c1nccc(-c2ccccc2F)n1,8%,?
COc1cccc(CN2C(=O)NC(C)(C3CCN(Cc4ccc(C)o4)CC3)C2=O)c1OC (stereo not given),-22%,-3%
CC(C)(CNC(=O)c1cnn(-c2nccc(-c3cc4ccccc4o3)n2)c1C1CC1)N1CCOCC1,?,-13%
COc1cc(OC)c2c(-c3cccc(-c4ccc(N(C)C)cc4)c3)cc(=O)oc2c1,3.5µM*,?
CC(C)C[C@H]1C(=O)N2CCC[C@@H]2[C@]2(O)O[C@](NC(=O)[C@H]3C=C4c5cccc6[nH]c(Br)c(c56)C[C@H]4N(C)C3)(C(C)C)C(=O)N12,5%[17.8 µM],-6%[17.8 µM]
CCC[C@H]1CN(c2ccccc2)C(=O)[C@H]1CC(=O)Nc1ccccc1,-15%,-22%
COc1cc2ncn(-c3cc(OCc4ccccc4S(C)(=O)=O)c(C#N)s3)c2cc1OC,?,-9%
COC[C@H]1O[C@H](c2ccccc2)C=C[C@H]1OCC=C(C)C,42%[8.59 µM],17%[8.59 µM]
CC(=O)c1ccc(-c2cc(F)cc3c2OC(CNC(=O)Cc2cn4ccsc4n2)C3)s1 (stereo not given),-22%,-15%
CCN1CCC[C@H]1CNC(=O)c1c(O)c(Cl)cc(Cl)c1OC,14%,-2%
COc1ccc(OC)c(-c2ccccc2C=NNS(=O)(=O)c2ccc(C)cc2)c1,?,-4%[8.59 µM]
O=C(/C=C/C#Cc1cccc(NS(=O)(=O)c2ccccc2)c1)NO,?,10µM*
COc1ccccc1-n1cc(CN2CCOc3ccc(CN4C[C@@H](C)O[C@@H](C)C4)cc3C2)cn1,?,-4%
CCCCN1CCC[C@H]1CNC(=O)c1cc(C#N)c2ccccc2c1OC,10µM*,?
c1cc(CN2CCCCC2)cc(OCCCNc2nc3ccccc3s2)c1,16µM*,?
COc1ccc([C@]23Cc4cc(C#N)ccc4[C@H](O2)c2c(c4ccc(OC)cc4oc2=O)O3)cc1,?,27%[8.59 µM]
C=CC[C@H]1C[C@H]2CC=CP(=O)(O2)O1,-35%,-11%
CCCNCC(O)COc1ccccc1C(=O)CCc1ccccc1 (stereo not given),7.1µM*,?
CCN1CCCC1CNC(=O)c1cnn(-c2nccc(-c3cc4ccccc4o3)n2)c1C1CC1 (stereo not given),?,-18%
Cc1nn(-c2ccccc2)c(C)c1CC(=O)NCC1Cc2cc(-c3cncnc3)ccc2O1 (stereo not given),-13%,-7%
COc1cc2c(c(OC)c1OC)C(c1ccc3c(c1)OCO3)CC(=O)O2 (stereo not given),54%,-4%
O=C(O)c1cc(C(=O)O)c(C(=O)N(Cc2cccc(Oc3ccccc3)c2)[C@H]2CCCc3ccccc32)cc1C(=O)O,7%,-6%
COc1cc2ncn(-c3cc(OCc4ccccc4C(F)(F)F)c(C(=O)N(C)C)s3)c2cc1OC,?,-17%
C=C(C)C(=O)c1ccc(OC)cc1,-14%,-17%
SMILES,Marburg entry,LASV entry inh
OCCCNCc1cc2ccc(F)cc2nc1N1CCN(c2cccc(Cl)c2)CC1,10µM*,?
COC(=O)C1=C(C(=O)OC)[C@@H]2N(C)c3ccccc3[C@@]23C[C@@H](CO)N(C(=O)NC2CCCCC2)C3=N1,-2%[8.59 µM],-3%[8.59 µM]
COc1cccc([C@H]2Oc3ccc(OC)cc3C(=NO[C@@H](C)c3cc(-c4c(C)cc(C)cc4C)no3)[C@H]2O)c1,5%[8.59 µM],10%[8.59 µM]
COC(=O)C1=C(C)N(Cc2ccccc2)C(=NCCc2cccs2)NC1c1cccc(C(F)(F)F)c1 (stereo not given),?,-11%[8.59 µM]
CCC(=O)OC1(c2ccccc2)CCN(C)CC1,-15%[107 µM],-6%[107 µM]
C#CCN1C(=O)[C@]2(OCCC=C[C@H]2C)c2c(Br)cccc21,?,1%[8.59 µM]
COC(=O)c1cc(C(=O)OC)n2c(C)cc3ccccc3c12,13%[8.59 µM],-11%[8.59 µM]
CN(C)CCCN1c2ccccc2Sc2ccc(Cl)cc21,16µM*,?
COC(=O)CC=C[C@@H](C)[C@H](OC)c1c(Br)ccc2c1OCO2,?,5%[8.59 µM]
CN(C)c1cccc(CN2CCN(c3ccccc3)CC2)c1,-22%,-29%
C[C@@H](NS(=O)(=O)c1ccc(Br)cc1F)[C@H](O)c1ccccc1,20%,12%
COc1ccc(-c2ccc(-c3cc(=O)oc4cc(OC)c(OC)c(OC)c34)cc2)cc1OC,0%,18µM*
C[C@@H]1O[C@@H](O[C@H]2C[C@@H](O)[C@]3(CO)[C@@H]4C(CC[C@]3(O)C2)[C@@]2(O)CC[C@H](C3=CC(=O)OC3)[C@@]2(C)C[C@H]4O)[C@H](O)[C@H](O)[C@H]1O (stereo not given in full),?,0.32µM*
C[C@]12CC[C@@H]3c4ccc(O)cc4CC[C@H]3[C@@H]1CC[C@@H]2O,7%,14µM*!
CN(CCOc1ccc(NS(C)(=O)=O)cc1)CCc1ccc(NS(C)(=O)=O)cc1,6%,-3%
CC(C)N1CCN(c2ccc(C(=O)c3c(-c4ccc(O)cc4)sc4cc(O)ccc34)cc2)CC1,5µM*,?
CCN1CCCC1CNC(=O)c1cnn(-c2nccc(-c3ccccc3OC)n2)c1-c1ccco1 (stereo not given),?,-4%
CNc1nc(-c2ccc(N(C)C)cc2)nc2ccccc12,18µM*,-7%
COC(=O)C1=C(C)NC(C)=C(C(=O)NCCCN2CCC(c3ccccc3)(c3ccccc3)CC2)C1c1ccc([N+](=O)[O-])cc1 (stereo not given),3.2µM*,?
CN(C(Cc1ccc(OS(=O)(=O)c2cccc3cnccc23)cc1)C(=O)N1CCN(c2ccccc2)CC1)S(=O)(=O)c1cccc2cnccc12 (stereo not given),?,10µM*
CC(C)Nc1oc(-c2ccccc2)nc1C=Cc1ccccc1,-31%[8.59 µM],7%[8.59 µM]
COc1ccc(OC)c(-c2ccc(O)c(CN3CCc4c([nH]c5ccccc45)C3)c2)c1,13µM*,?
CCN1C(=NCCCCO)NC(c2cccc(C(F)(F)F)c2)C(C(=O)OC)=C1C (stereo not given),-19%[8.59 µM],14%[8.59 µM]
CN(Cc1cnc2ccccn12)C1CCN(c2cccc(NC(=O)c3cccnc3)c2)CC1,-14%,-7%
C[C@H]1C(C(=O)N2CCCC2)=Cc2[nH]c(=O)[nH]c2C=C1c1ccccc1,18%[8.59 µM],4%[8.59 µM]
SMILES,Marburg entry,LASV entry inh
O=c1c(O)c(-c2ccccc2)oc2cc(O)cc(O)c12,35%,13%
COc1ccc(O[C@H]2C=C[C@@H](c3ccccc3)O[C@H]2CON=C(C)CCN2CCCCc3nc(C)c(C)cc32)cc1,50%[8.59 µM],24%[8.59 µM]
CSCC[C@@H]1NC(=O)[C@@H](NC(=O)[C@H](CCCNC(=N)N)NC(=O)[C@H](CC(C)C)NC(=O)[C@H](CCSC)NC(=O)[C@H](CC(=O)O)NC(=O)[C@H](Cc2ccccc2)NC(=O)[C@@H](N)CC(=O)O)CSSC[C@@H](C(=O)N[C@@H](Cc2c[nH]c3ccccc23)C(=O)N[C@@H](CCC(N)=O)C(=O)N[C@H](C(=O)O)C(C)C)NC(=O)[C@@H]2CCCN2C(=O)[C@H](CCCNC(=N)N)NC(=O)[C@H](Cc2ccc(O)cc2)NC(=O)[C@H](C(C)C)NC(=O)[C@H](CCCNC(=N)N)NC(=O)CNC(=O)[C@H](CC(C)C)NC1=O,7%,6%
CC(C(O)c1ccc(O)cc1)N1CCC(Cc2ccccc2)CC1 (stereo not given),10µM*,-19%
COC(=O)[C@H]1[C@H]2C[C@@H]3c4[nH]c5ccccc5c4CCN3C[C@H]2C[C@@H](OC(=O)c2cc(OC)c(OC)c(OC)c2)[C@@H]1OC,?,3.5µM*
C[C@H]1O[C@@H](O[C@H]2[C@@H](O)C[C@H](O[C@H]3[C@@H](O)C[C@H](O[C@H]4CC[C@]5(C)C6CC[C@]7(C)[C@@H](C8=CC(=O)OC8)CC[C@]7(O)C6CC[C@@H]5C4)O[C@@H]3C)O[C@@H]2C)C[C@H](O)[C@@H]1O (stereo not given in full),?,0.0025µM*

# Compound activity as filed in PubChem BioAssay.
